Source: PubChem BioAssay (EPA / NIEHS)
Results filed as inconclusive are left out. Calls of active or inactive are those of the source. Rule for the calls: active = hit-call score of the fitted dose curve at least 0.9, where 1 is the maximum; inconclusive = response in the unintended direction; inactive = score below 0.9.

Each molecule was assayed against rat Androgen Receptor (AR), Ar (gene 24208) (UniProt P15207) (assay: NVS_NR_rAR: NovaScreen (NVS) Nuclear Receptor Binding Assay for rat Androgen Receptor (AR) (AID 2283366)).
In short: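 Actives from a duplicate single-concentration (25 uM) primary run went on to concentration series. Displacement of radioligand was counted by filtration and scintillation, 18 h post-dose, using prostate extracts from testosterone-pretreated rats, with DMSO as baseline.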

Chain of rat Androgen Receptor (AR), Ar (gene 24208) (P15207 whole entry, looked up): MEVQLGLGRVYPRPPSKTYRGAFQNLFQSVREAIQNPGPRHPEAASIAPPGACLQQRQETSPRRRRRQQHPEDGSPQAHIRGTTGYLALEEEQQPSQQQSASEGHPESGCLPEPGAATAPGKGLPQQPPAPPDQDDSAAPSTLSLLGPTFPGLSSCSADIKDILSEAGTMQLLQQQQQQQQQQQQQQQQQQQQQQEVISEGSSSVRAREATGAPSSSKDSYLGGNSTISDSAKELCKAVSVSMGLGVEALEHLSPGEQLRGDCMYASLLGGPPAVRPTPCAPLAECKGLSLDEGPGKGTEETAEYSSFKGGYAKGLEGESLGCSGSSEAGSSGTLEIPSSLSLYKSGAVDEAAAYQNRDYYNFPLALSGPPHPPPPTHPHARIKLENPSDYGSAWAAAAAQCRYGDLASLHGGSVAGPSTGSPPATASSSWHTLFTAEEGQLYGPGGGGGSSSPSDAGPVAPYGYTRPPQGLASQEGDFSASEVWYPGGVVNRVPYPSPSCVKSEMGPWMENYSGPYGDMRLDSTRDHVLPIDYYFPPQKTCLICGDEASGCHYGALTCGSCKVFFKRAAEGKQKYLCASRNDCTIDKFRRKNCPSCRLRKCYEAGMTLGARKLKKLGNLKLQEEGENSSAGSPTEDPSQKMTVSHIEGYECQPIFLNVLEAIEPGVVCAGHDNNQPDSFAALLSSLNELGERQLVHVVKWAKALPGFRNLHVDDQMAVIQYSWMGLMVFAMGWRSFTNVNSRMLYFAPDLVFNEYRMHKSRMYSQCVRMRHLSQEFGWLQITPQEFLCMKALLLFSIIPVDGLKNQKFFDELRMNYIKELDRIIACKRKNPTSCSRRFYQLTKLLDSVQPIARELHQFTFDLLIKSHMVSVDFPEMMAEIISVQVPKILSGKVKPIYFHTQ

Row | SMILES | AC50 | outcome
1 | CCN=c1cc2oc3cc(NCC)c(C)cc3c(-c3ccccc3C(=O)OCC)c-2cc1C | 6.57 µM (active) | 
2 | C#CC(O)CCC (centres undefined) |  | inactive
3 | CCN(CC)c1ccc(C=O)c(O)c1 | 25 µM (active) | 
4 | CCN=C1C=CC(=C(c2ccc(N(CC)CC)cc2)c2ccc(N(CC)CC)cc2)c2ccccc21 | 1.05 µM (active) | 
5 | CCCCCCCCCCCCCC[P+](CCCC)(CCCC)CCCC | 3.82 µM (active) | 
6 | O=C1c2ccccc2C(=O)c2c(Cl)cccc21 |  | inactive
7 | CCCCCCCC/C=C\CCCCCCCC(=O)OCC(O)CO (centres undefined) | 34.8 µM (active) | 

What follows are molecules tested on guinea pig Dopamine Transporter (DAT), gene 100714898 (assay: NVS_TR_gDAT: NovaScreen (NVS) Transporter Assay for guinea pig Dopamine Transporter (DAT) (AID 2283369);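 note: active compounds lower bound radioligand signal relative to DMSO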).
In short: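 Scintillation counts of filter-retained radioligand report binding to guinea pig striatal membranes after 2 h. Activity scored as signal loss relative to DMSO, first at 25 uM in duplicate, then in concentration series to 50 uM.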

Row | SMILES | AC50 | outcome
8 | O=C1C=CC(=O)N1c1ccc(Cc2ccc(N3C(=O)C=CC3=O)cc2)cc1 | 11.3 µM (active) | 
9 | c1ccc(C[P+](c2ccccc2)(c2ccccc2)c2ccccc2)cc1 | 15.1 µM (active) | 
10 | CSc1ccc(O)cc1C | 19.4 µM (active) | 
11 | CCN(CC)c1ccc(C=O)c(O)c1 | 15 µM (active) | 
12 | Cc1ccc(S(=O)(=O)C(I)I)cc1 | 15.6 µM (active) | 
13 | C[C@]12CC[C@H]3C(=CCc4cc(O)ccc43)[C@@H]1CCC2=O | 1.16 µM (active) | 
14 | CCN(CC)c1ccc2c(c1)Oc1cc(N(CC)CC)ccc1C21OC(=O)c2ccccc21 |  | inactive
15 | CCN(CC)c1ccc(N=Nc2ccccc2)cc1 |  | inactive

These molecules were tested against human Dopamine Transporter (DAT), SLC6A3 (gene 6531) (UniProt Q01959) (assay: NVS_TR_hDAT: NovaScreen (NVS) Transporter Assay for human Dopamine Transporter (DAT) (AID 2283374);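 note: activity means loss of bound radioligand signal relative to DMSO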).
In short: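 Extracted human SLC6A3 protein incubated 1 h with radioligand and test chemical; bound fraction separated on filters and counted. Single 25 uM duplicate screen preceded concentration-response follow-up; positive and negative controls on every plate.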

Chain of human Dopamine Transporter (DAT), SLC6A3 (gene 6531) (Q01959 whole entry, looked up): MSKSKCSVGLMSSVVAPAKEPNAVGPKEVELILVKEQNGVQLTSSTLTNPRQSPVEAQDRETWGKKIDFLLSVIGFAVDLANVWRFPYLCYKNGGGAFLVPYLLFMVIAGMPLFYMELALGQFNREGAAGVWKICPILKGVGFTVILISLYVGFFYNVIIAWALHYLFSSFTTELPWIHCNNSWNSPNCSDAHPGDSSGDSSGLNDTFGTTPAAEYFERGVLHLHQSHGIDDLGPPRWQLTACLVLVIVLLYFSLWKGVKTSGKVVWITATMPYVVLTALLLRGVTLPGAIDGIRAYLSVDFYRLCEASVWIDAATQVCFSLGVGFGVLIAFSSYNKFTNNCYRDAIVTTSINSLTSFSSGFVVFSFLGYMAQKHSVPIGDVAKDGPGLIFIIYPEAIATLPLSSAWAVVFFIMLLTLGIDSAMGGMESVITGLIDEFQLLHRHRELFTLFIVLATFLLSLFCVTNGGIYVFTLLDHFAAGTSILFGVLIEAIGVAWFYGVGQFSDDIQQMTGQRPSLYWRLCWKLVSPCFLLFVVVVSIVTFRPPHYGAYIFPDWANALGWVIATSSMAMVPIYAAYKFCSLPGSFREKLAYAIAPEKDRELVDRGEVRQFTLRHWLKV

Row | SMILES | AC50 | outcome
16 | Cc1cc(O)c(C(C)(C)C)cc1C(C)(C)C | 23.7 µM (active) | 
17 | O=C1C=CC(=O)N1c1ccc(Cc2ccc(N3C(=O)C=CC3=O)cc2)cc1 |  | inactive
18 | c1ccc(C[P+](c2ccccc2)(c2ccccc2)c2ccccc2)cc1 | 16.7 µM (active) | 
19 | CSc1ccc(O)cc1C | 33.9 µM (active) | 
20 | O=C(c1ccccc1)c1ccc(Cl)cc1 | 20.2 µM (active) | 
21 | C[C@]12CC[C@H]3C(=CCc4cc(O)ccc43)[C@@H]1CCC2=O | 4.59 µM (active) | 
22 | CC(=O)CCC(C)C |  | inactive
23 | CCN(CC)c1ccc(N=Nc2ccccc2)cc1 |  | inactive
24 | CCn1c2ccccc2c2ccccc21 |  | inactive
